The results in this text go back to PubChem BioAssay (Tox21).

The nature of experiment [1]: qHTS assay to identify small molecule antagonists of the estrogen related receptor (ERR) signaling pathway from Tox21 library - cell viability counter screen (AID 1224834). Note: nearly all actives have a fitted effect of over 30% in size. The method, boiled down:
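ERR reporter cells were plated 6 h before compound addition, then exposed to test compounds in DMSO for 17.5 h at 37 C. Viability was read as CellTiter-Fluor fluorescence after a 30-minute incubation at 37 C.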
For orientation: qHTS replaces the single test concentration by a dilution series.

Experiment [2] deals with Luciferin 4-monooxygenase (Photinus pyralis) (UniProt P08659). Nature of the experiment: qHTS assay to identify small molecule inhibitors of firefly luciferase (AID 1224835). Note: nearly all actives have a fitted effect of over 25% in size. The method, boiled down:
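Inhibition of purified Photinus luciferase is measured by luminescence. Substrate levels (D-luciferin, ATP) sit at their KM values. Each compound is tested in a concentration series.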

Experiment [3] can be described thus: qHTS assay to identify small molecule agonists of the constitutive androstane receptor (CAR) signaling pathway - cell viability counter screen (AID 1224836). Note: nearly all actives have a fitted effect of over 45% in size. In outline: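 Viability read-out: CellTiter-Fluor fluorescence after 23 h compound exposure at 37 C/5% CO2 in double-stable HepG2-CYP2B6-hCAR cells, with PK11195 present at 0.75 uM final; compounds tested in 15-point titration.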

Experiment [4] can be described thus: qHTS assay to identify small molecule antagonists of the constitutive androstane receptor (CAR) signaling pathway - cell viability counter screen (AID 1224837). Note: nearly all actives have a fitted effect of over 45% in size. In outline:
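HepG2 cells stably expressing hCAR and a CYP2B6-2.2kb reporter were plated and pre-incubated 4 hr at 37 C/5% CO2, then given compounds at 15 concentrations plus 50 nM CITCO (final). After 23 hr, viability was read by CellTiter-Fluor fluorescence.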

The target in experiment [5] is Nuclear receptor subfamily 1 group I member 3 (Homo sapiens) (UniProt Q14994). Description: qHTS assay to identify small molecule agonists of the constitutive androstane receptor (CAR) signaling pathway (AID 1224839).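 Note: HepG2 cells stably carrying human CAR and a CYP2B6 luciferase reporter; nearly all actives have a fitted effect of over 15% in size.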 In outline:
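Luminescence read-out (ONE-Glo, 30 min, room temperature) from double-stable HepG2-CYP2B6-hCAR cells exposed 24 h to 15-point compound series in presence of 0.75 uM PK11195 final.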

Experiment [6] is described as follows: qHTS assay to identify small molecule antagonists of the estrogen related receptor signaling pathway with the pleiotropic PPARgamma coactivator (PGC) from Tox21 10K library - cell viability counter screen (AID 1224840; active = well fitted cell-killing curve with a large enough effect in the repeat runs, not every such curve was filed as active; note: nearly all actives have a fitted effect of over 40% in size). The method, boiled down: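 PGC/ERR cells were seeded at 2,000 cells/well and left 6 hours at 37 C/5% CO2 before pin-tool addition of compounds in DMSO. After 17.5 hours at 37 C, CellTiter-Fluor was added and fluorescence read 30 minutes later.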

Experiment [7] can be described thus: qHTS assay to identify small molecule antagonists of the estrogen related receptor signaling pathway with the pleiotropic PPARgamma coactivator (PGC) from Tox21 10K library (AID 1224841; call rule not given here; note: actives are mostly falling curves and most rising ones were filed inactive; nearly all actives have a fitted effect of over 50% in size). The method, boiled down: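 PGC/ERR reporter cells were seeded at 2,000 cells/well and held 6 hours at 37 C/5% CO2 before pin-tool addition of compounds in DMSO. After 18 hours at 37 C, One-Glo was added and luminescence read after 30 minutes at room temperature.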

Experiment [8] in a line: qHTS assay to identify small molecule agonists of the estrogen related receptor signaling pathway with the pleiotropic PPARgamma coactivator (PGC) from Tox21 10K library (AID 1224842). Note: nearly all actives have a fitted effect of over 15% in size. In outline:
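Luminescence from One-Glo (30 min, room temperature) measured after PGC/ERR cells had 18 h at 37 C with pinned compound (23 nL in DMSO). Cells had been seeded at 2,000 per well and pre-incubated 6 h.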

Experiment [9] deals with Thyrotropin receptor (Homo sapiens) (UniProt P16473). Nature of the experiment: qHTS assay to identify small molecule agonists of the thyroid stimulating hormone receptor (TSHR) signaling pathway (AID 1224843; calls by dose curve; note: nearly all actives have a fitted effect of over 45% in size). The method, boiled down: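 Screening of the Tox21 10K collection used HEK293 cells engineered with TSHR at 800 cells per well. After a 30-min room-temperature compound exposure, HTRF cAMP reagents were added and fluorescence recorded 1 h later.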
Chain of Thyrotropin receptor (Homo sapiens) (P16473 whole entry, looked up): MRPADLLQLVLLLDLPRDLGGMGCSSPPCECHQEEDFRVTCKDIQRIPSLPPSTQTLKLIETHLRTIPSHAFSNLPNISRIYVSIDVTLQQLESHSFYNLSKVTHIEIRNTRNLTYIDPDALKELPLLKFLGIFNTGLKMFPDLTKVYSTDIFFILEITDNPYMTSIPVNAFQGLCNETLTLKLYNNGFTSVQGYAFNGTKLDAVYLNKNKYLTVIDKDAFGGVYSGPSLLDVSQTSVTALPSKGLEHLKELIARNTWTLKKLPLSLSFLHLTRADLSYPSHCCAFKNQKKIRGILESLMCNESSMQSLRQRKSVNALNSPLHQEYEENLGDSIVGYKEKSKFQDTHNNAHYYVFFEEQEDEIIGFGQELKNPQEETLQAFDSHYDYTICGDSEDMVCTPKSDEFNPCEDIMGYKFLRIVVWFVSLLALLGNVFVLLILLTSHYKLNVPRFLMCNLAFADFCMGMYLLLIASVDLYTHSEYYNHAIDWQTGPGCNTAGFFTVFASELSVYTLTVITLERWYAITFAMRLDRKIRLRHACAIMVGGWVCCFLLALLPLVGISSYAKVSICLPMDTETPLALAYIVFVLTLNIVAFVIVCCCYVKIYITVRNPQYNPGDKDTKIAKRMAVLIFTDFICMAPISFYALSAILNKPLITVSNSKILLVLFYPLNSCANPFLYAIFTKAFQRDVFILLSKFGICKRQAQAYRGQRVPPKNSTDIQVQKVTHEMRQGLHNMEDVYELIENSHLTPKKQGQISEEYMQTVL

Experiment [10] is described as follows: qHTS assay to identify small molecule agonists of the hypoxia (HIF-1) signaling pathway - cell viability counter screen (AID 1224844; calls by dose curve; note: nearly all actives have a fitted effect of over 50% in size). The method, boiled down:
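HRE-bla ME-180 cells in medium with 0.5% dialyzed FBS were preincubated 5 hrs at 37C, exposed to compounds for 17 hrs, then viability was read as CellTiter-Glo luminescence after 30 min at room temperature, in the reporter wells.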

A short description of experiment [11]: qHTS assay to identify small molecule agonists of H2AX (AID 1224845; active = well fitted activation curve with a large enough effect in the signal ratio in the repeat runs, not every such curve was filed as active; the % refers to the signal ratio). In outline: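 Phospho-H2AX Ser139 measured by HTRF (ex 320 nm; em 665 and 620 nm) after 24 hr antibody incubation. Compounds, 15 concentrations, 0.76% DMSO, were applied to CHO-K1 cells for 3hr at 37C before lysis.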
A short description of experiment [12]: qHTS assay to identify small molecule agonists of the hypoxia (HIF-1) signaling pathway (AID 1224846; active = well fitted activation curve with a large enough effect in the signal ratio in the repeat runs, not every such curve was filed as active; the % refers to the signal ratio). The method, boiled down:
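HRE-bla ME-180 cells (beta-lactamase reporter under hypoxia response element) were plated at 2,000 cells/well in medium with 0.5% dialyzed FBS, rested 5 hrs, then given compounds in DMSO for 17 hrs at 37C, 5% CO2. Reporter induction was read with CCF4-AM FRET substrate.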

A short description of experiment [13]: qHTS assay to identify small molecule antagonists of the estrogen related receptor (ERR) signaling pathway from Tox21 library (AID 1224848). Note: nearly all actives have a fitted effect of over 50% in size. Note: potency is the fitted concentration of half-maximal effect. The method, boiled down:
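Antagonist-mode screen of the Tox21 10K library in an NTP-provided ERR reporter cell line; 18 h compound exposure at 37 C, luminescence measured with ONE-Glo.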

Experiment [14] in a line: qHTS assay to identify small molecule agonists of the estrogen related receptor (ERR) signaling pathway from Tox21 library (AID 1224849; calls by dose curve; note: nearly all actives have a fitted effect of over 15% in size). Particulars: ERR reporter cell line, ONE-Glo luciferase, 18 h; at 92.4 µM (top of the series) unless noted. The method, boiled down:
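ERR reporter cell line (NTP) seeded, rested 6 h at 37 C/5% CO2, then pinned with Tox21 compounds in DMSO. After 18 h at 37 C, ONE-Glo luciferase luminescence was read following 30 min at room temperature.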

Experiment [15] in a line: qHTS RealTime-Glo MT Cell Viability Assay in HEK293 cells - 32 hour (AID 1224868). Note: top concentration of the series differs between compounds; nearly all actives have a fitted effect of over 50% in size. In outline: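 HEK293 cells were seeded at 600 cells/well together with NanoLuc luciferase and cell-permeant prosubstrate, preincubated 5 h at 37 C/5% CO2, then given compound in DMSO by pintool. Luminescence from viable-cell prosubstrate reduction was read repeatedly over 40 h.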
Experiment [16] is described as follows: A CellTox Green Cytotoxicity Assay to monitor cytotoxicity in HEK293 cells - 0 hour (AID 1224869). Note: nearly all actives have a fitted effect of over 50% in size. The method, boiled down: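 HEK293 cells premixed with CellTox Green dye were seeded at 600 cells/well and left 5 h at 37 C/5% CO2 before pin transfer of 23 nL compound in DMSO. Fluorescence from dye bound to dead-cell DNA was read during 40 h treatment.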
Experiment [17] can be described thus: qHTS RealTime-Glo MT Cell Viability Assay in HepG2 cells - 40 hour (AID 1224870). Note: nearly all actives have a fitted effect of over 50% in size. The method, boiled down:
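Real-time viability: cells seeded at 600 per well together with NanoLuc and cell-permeant prosubstrate, compounds added after 5 h incubation. Luminescence tracked at 0, 8, 16, 24, 32 and 40 h of exposure.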

The nature of experiment [18]: qHTS assay to identify small molecule agonists of H2AX - cell viability counter screen (AID 1224847; calls by dose curve;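 note: wild-type CHO-K1 cells; top concentration of the series differs between compounds; nearly all actives have a fitted effect of over 30% in size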). The method, boiled down:
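CHO-K1 wt, 1000 cells/well, o/n 37C; cpds 15 conc, 3 h 37C, 0.76% DMSO; CellTiter-Glo, 30 min RT, luminescence.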

A short description of experiment [19]: qHTS RealTime-Glo MT Cell Viability Assay in HepG2 cells - 24 hour (AID 1224867). Note: nearly all actives have a fitted effect of over 50% in size. The method, boiled down: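 HepG2 cells were seeded at 600 cells/well together with NanoLuc luciferase and a cell-permeant prosubstrate, preincubated 5 h at 37 C/5% CO2, then pin-dosed with compounds in DMSO. Nonlytic luminescence from viable cells was read at each time point.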

Experiment [20] deals with Nuclear receptor subfamily 1 group I member 3 (Homo sapiens) (UniProt Q14994). Description: qHTS assay to identify small molecule antagonists of the constitutive androstane receptor (CAR) signaling pathway (AID 1224838). Note: nearly all actives have a fitted effect of over 40% in size. In outline:
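HepG2 cells stably co-transfected with hCAR and a CYP2B6-2.2kb luciferase reporter were seeded 4 h before compound addition at 15 concentrations. Cells were stimulated with 50 nM CITCO (final) for 24 h at 37 C; luciferase luminescence was then read.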

A number with no mark means an inactive call. Inconclusive results are not listed. The source made the active and inactive calls. Unless noted, calls come from the whole dose curve; as a rule, active = well fitted curve in the direction sought with a large enough effect in the repeat runs; inconclusive = weak or mixed curves; inactive = no such curve, though single readings can be large; an effect the other way counts as inactive or inconclusive.
% is set by controls: 0 for no effect and ±100 for the full control effect.

Chain of Luciferin 4-monooxygenase (Photinus pyralis) (P08659 whole entry, looked up): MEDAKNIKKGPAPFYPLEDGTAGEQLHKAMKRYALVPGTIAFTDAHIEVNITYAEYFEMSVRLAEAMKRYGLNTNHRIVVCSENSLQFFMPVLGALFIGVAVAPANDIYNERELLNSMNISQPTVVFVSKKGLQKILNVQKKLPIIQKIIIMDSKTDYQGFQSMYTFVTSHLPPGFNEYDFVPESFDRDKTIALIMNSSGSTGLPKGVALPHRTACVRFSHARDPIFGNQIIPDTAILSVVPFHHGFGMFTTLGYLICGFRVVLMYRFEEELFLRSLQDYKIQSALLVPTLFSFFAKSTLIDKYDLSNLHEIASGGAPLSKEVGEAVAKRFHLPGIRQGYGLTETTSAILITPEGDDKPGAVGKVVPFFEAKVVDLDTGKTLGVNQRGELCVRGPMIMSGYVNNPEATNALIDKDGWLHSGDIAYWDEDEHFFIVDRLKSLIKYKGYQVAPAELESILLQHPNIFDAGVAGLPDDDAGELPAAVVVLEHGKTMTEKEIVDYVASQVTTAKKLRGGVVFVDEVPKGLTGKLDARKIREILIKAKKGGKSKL
Chain of Nuclear receptor subfamily 1 group I member 3 (Homo sapiens) (Q14994 whole entry, looked up): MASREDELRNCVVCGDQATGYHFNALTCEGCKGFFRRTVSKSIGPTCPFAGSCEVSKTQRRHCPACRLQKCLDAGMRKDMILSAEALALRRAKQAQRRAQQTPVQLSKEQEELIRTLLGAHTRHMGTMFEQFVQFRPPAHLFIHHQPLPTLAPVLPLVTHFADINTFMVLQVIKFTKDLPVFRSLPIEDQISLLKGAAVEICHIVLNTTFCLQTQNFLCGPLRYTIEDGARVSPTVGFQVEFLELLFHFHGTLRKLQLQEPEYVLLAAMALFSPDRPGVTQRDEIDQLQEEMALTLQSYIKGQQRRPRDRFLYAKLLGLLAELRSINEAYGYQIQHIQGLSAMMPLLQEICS

In the case of `C[C@]12CCC(=O)C=C1C=C[C@@H]1[C@@H]2CC[C@@]2(C)[C@H]1CC[C@@]21CCC(=O)O1`, the Potency entry in experiment [1], in [2], in [3], in experiment [4], in experiment [5] and in [6] was “inactive” throughout. Further, the Potency entry in experiment [7], in experiment [8], in [9], in [10], in experiment [11] and in [15] was “inactive” each time. The Potency entry in [16] and in experiment [17] was “inactive” throughout. Further, in experiment [12], the call was inactive. Also, the Potency in [13] was 23.7 µM (active). Further, in experiment [14], the activity change, positive = activation is -28.3% [at 42.5 µM].
Turning to `Nc1ccc(S(=O)(=O)O)c(N)c1`, the Potency result in experiment [1], in experiment [2], in experiment [3], in experiment [4], in experiment [6] and in experiment [7] was “inactive” in each case. Moreover, the Potency entry in [8], in experiment [9], in [10], in [18], in experiment [13] and in [19] was “inactive” throughout. For the same compound, the Potency entry in [15] and in [17] was “inactive” throughout. Besides, in experiment [12], the compound was classed as inactive. Also, the activity change, positive = activation in [14] was 1.48%.
In the case of `CCCCCCOC(=O)C(C)C`, the Potency entry in [1], in experiment [2], in experiment [3], in experiment [4], in experiment [6] and in [7] was “inactive” throughout. Also, the Potency result in experiment [8], in [9], in experiment [10], in [11], in [18] and in [13] was “inactive” in each case. Further, the Potency result in [19], in [15], in experiment [16] and in experiment [17] was “inactive” each time. Also, the compound was called inactive in experiment [12]. In addition, in experiment [14], the activity change, positive = activation is 7.77%.
Take `CCCCCCCCCOC(C)=O`: the Potency entry in [1], in [2], in experiment [3], in experiment [4], in experiment [20] and in experiment [5] was “inactive” throughout. Further, the Potency result in [9], in experiment [10], in [11], in experiment [18], in experiment [15] and in experiment [17] was “inactive” in each case. In experiment [12], the outcome was inactive.
On to `Cc1ccc(S)cc1`, for which the Potency result in experiment [1], in [2], in [3], in experiment [4], in experiment [20] and in [5] was “inactive” in each case. The Potency result in experiment [9], in experiment [19], in [15], in [16] and in experiment [17] was “inactive” each time. The compound was called inactive in experiment [12].
With `CC1(C)C2=CCCC(C)(C)[C@]23CC[C@H]1C3`, the Potency result in experiment [1], in experiment [2], in experiment [3], in experiment [4], in experiment [20] and in [5] was “inactive” each time. Besides, the Potency result in [10], in experiment [11], in [19], in experiment [15], in experiment [16] and in experiment [17] was “inactive” throughout. In experiment [12], the compound was classed as inactive.
With `CC(C)C(OC(=O)c1ccccc1)C(C)(C)COC(=O)c1ccccc1` (stereo not drawn), the Potency entry in experiment [1], in experiment [2], in [3], in [4], in experiment [20] and in experiment [6] was “inactive” in each case. The Potency result in experiment [10], in experiment [11], in experiment [19], in [15], in [16] and in experiment [17] was “inactive” each time. Moreover, the call in experiment [12] was inactive.
For `CC#N`, the Potency entry in experiment [1], in experiment [2], in experiment [3], in experiment [4], in experiment [6] and in experiment [9] was “inactive” each time. Further, the Potency entry in experiment [10], in [11], in experiment [18], in experiment [13], in [19] and in [15] was “inactive” in each case. In addition, the Potency result in experiment [16] and in experiment [17] was “inactive” each time. Also, in experiment [12], the outcome was inactive. For the same compound, in [14], the activity change, positive = activation is 6.68%.
